In PubChem BioAssay AID2284365 (EPA ToxCast):
The source made the active and inactive calls. How the source made its calls: active means hit-call score of the fitted dose curve at least 0.9, where 1 is the maximum; inactive means score below 0.9.

Test: CCTE_Mundy_HCI_iCellGABA_NOG_NeuronCount: CCTE's Neurite Outgrowth Assay in iCellGABA cells for Neuron Count, Mundy Lab
Method: CCTE_Mundy_HCI_iCellGABA_NOG is a multiplexed, cell-based-readout assay that uses iCell GABANeurons from FUJIFILM Cellular Dynamics, Inc. (FCDI), human GABAergic enriched neurons derived from induced pluripotent stem (iPS) cells, with measurements taken at 50.33 hours after chemical dosing in a microplate: 96-well plate.CCTE_Mundy_HCI_iCellGABA_NOG_NeuronCount is one of four components of the CCTE_Mundy_HCI_iCellGABA_NOG assay. It measures cell viability related to number of neurons using High Content Imaging of fluorescently labelled markers.Data from the assay component CCTE_Mundy_HCI_iCellGABA_NOG_NeuronCount was analyzed at the endpoint CCTE_Mundy_HCI_iCellGABA_NOG_NeuronCount in the positive analysis fitting direction relative to DMSO as the negative control and baseline of activity. Using a type of viability reporter, loss-of-signal activity can be used to understand developmental effects.
Exposure starts 2 hours post-plating by adding 10 ul of the working solution to 90 ul of media in the wells for a 1/10 dilution. Forty-eight hours after chemical treatment cells are fixed by direct addition of 100 ul of warm (37C) Dulbecco's phosphate buffered saline (DPBS) fixative solution containing 8% paraformaldehyde, 8% sucrose, and 0.1% of 3 mg/ml Hoechst 33342 into each well. Primary antibodies are prepared by dilution in Immunocytochemical Staining Buffer (ISB), 10X Dulbecco's PBS, 0.1% Saponin, 5% Bovine Serum Albumin, 0.5% NaN3 (Sodium Azide) and betaIII-tubulin (rabbit anti-betaIII-tubulin, 1:800) followed by Alexa Fluor-488 secondary (1:500) to label neuronal cell bodies and neurites. A Cellomics ArrayScan VTi HCS Reader is used for automated image acquisition and analysis of neurite outgrowth.
In the case of `CCN(CC)c1nc(C)cc(OP(=S)(OC)OC)n1`, the AC50 is reported as 19.1 µM (active). For `CNC(=O)CSP(=S)(OC)OC`, the outcome was “inactive”. In the case of `CCOP(=S)(OCC)SCSCC`, the AC50 is reported as 0.316 µM (active). For `COP(=O)(OC)C(O)C(Cl)(Cl)Cl` (stereo unspecified), the AC50 was 0.205 µM (active). In the case of `CCOP(=S)(OCC)SCSC(C)(C)C`, the AC50 is reported as 9.92 µM (active). In the case of `CCCCSP(=O)(SCCCC)SCCCC`, the AC50 is reported as 9.92 µM (active). With `CCOC(=O)CC(SP(=S)(OC)OC)C(=O)OCC` (stereo unspecified) the AC50 was 50 µM (active). In the case of `COP(=O)(OC)O/C(=C\Cl)c1cc(Cl)c(Cl)cc1Cl`, the outcome is reported as “inactive”. With `COP(N)(=O)SC` (stereo unspecified) the outcome was “inactive”. For `CCOP(=O)(OCC)Oc1nc(Cl)c(Cl)cc1Cl`, the outcome was “inactive”. For `COP(=O)(OC)OC=C(Cl)Cl`, the outcome was “inactive”. In the case of `COP(=O)(OC)O/C(C)=C/C(=O)N(C)C`, the outcome is reported as “inactive”. In the case of `CCCSP(=O)(OCC)SCCC`, the outcome is reported as “inactive”. For `COP(=S)(OC)SCN1C(=O)c2ccccc2C1=O`, the AC50 was 9.92 µM (active). For `CCCSP(=O)(OCC)Oc1ccc(Br)cc1Cl` (stereo unspecified), the outcome was “inactive”. With `COP(=O)(NC(C)=O)SC` (stereo unspecified) the outcome was “inactive”. For `CCOP(=S)(OCC)Oc1cc(C)nc(C(C)C)n1`, the outcome was “inactive”. For `CCOP(=S)(OCC)OC(Cl)C(Cl)(Cl)Cl` (stereo unspecified), the AC50 was 9.92 µM (active). In the case of `CCOP(=S)(OCC)Oc1ccc2c(C)c(Cl)c(=O)oc2c1`, the AC50 is reported as 23.4 µM (active). For `CCOP(=S)(Oc1cnc(C(C)(C)C)nc1)OC(C)C` (stereo unspecified), the outcome was “inactive”. With `CCOP(=O)(SC(C)CC)N1CCSC1=O` (stereo unspecified) the outcome was “inactive”. In the case of `COP(=O)(OC)OC(Br)C(Cl)(Cl)Br` (stereo unspecified), the AC50 is reported as 9.92 µM (active). In the case of `CCOC(=O)CC(SP(=O)(OC)OC)C(=O)OCC` (stereo unspecified), the outcome is reported as “inactive”. For `CNC(=O)CSP(=O)(OC)OC`, the AC50 was 18.9 µM (active). For `CCOP(=S)(OCC)Oc1nc(Cl)c(Cl)cc1Cl`, the AC50 was 9.92 µM (active). For `CCOP(=O)(OCC)Oc1cc(C)nc(C(C)C)n1`, the outcome was “inactive”.
